In the library only some 3.4% were active in any assay of this set; here they are far more common.
PAFAH2 FP inh = PAFAH2 (human) inhibition. recombinant PAFAH2, FP-rhodamine activity probe, fluorescence polarization. inhibition, % at 3.39 µM. Q99487. actives 0.99% (n = 340,000);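 active = inhibition above the mean over all tested compounds plus 3 SD, cut at about 30% in these data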;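 also: inhibitors block probe labeling of enzyme so polarization drops; 0% = enzyme with DMSO and 100% = wells lacking PAFAH2 protein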
PP1 counter = PP1-alpha (human) inhibition in PP5 counter-screen; P62136; actives 0.9% (n = 320,000); AID 2235; purified PP1alpha, OMFP fluorescence; inhibition, % at 6.7 µM;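 active = inhibition above the mean inhibition of all tested compounds plus 3 SD, computed separately for each screening campaign, cut at about 15% in these data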
PP5 inh = inhibitors of human protein phosphatase 5 (PP5). P53041. purified PP5c, OMFP substrate fluorescence. inhibition, % at 6.7 µM. actives 0.18% (n = 320,000). AID 1987;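 active = inhibition above the campaign's mean inhibition across all tested compounds plus 3 SD, cut at about 9.5% in these data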;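 also: 0% = DMSO only and 100% = 100 µM cantharidin control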
Target sequence (P53041 whole entry, looked up): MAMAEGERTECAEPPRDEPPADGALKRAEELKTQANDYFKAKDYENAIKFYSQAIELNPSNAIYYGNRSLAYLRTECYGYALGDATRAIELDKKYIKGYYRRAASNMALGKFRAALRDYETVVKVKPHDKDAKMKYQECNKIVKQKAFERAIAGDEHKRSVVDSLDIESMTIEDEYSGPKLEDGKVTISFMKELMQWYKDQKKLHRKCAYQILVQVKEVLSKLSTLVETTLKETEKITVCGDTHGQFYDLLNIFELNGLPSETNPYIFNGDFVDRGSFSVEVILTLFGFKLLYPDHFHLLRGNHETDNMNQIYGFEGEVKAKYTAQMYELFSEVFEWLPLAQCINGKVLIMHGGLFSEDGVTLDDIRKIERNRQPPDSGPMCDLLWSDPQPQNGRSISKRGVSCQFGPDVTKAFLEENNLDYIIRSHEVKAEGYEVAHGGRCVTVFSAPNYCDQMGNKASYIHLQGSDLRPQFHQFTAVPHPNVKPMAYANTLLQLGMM
PAFAH1B2 inh = inhibitors of human PAFAH1B2. P68402. recombinant PAFAH1B2, FP-rhodamine activity probe, fluorescence polarization. inhibition, % at 3.39 µM. actives 1.2% (n = 340,000);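 active = inhibition above the mean of all tested compounds plus 3 SD, cut at about 24% in these data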;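 also: 0% = enzyme with DMSO and 100% = wells lacking PAFAH1B2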
pPAFAH FP inh = pPAFAH (human) enzyme inhibition. Q13093. recombinant pPAFAH, FP-rhodamine probe fluorescence polarization. inhibition, % at 3.39 µM. actives 1.5% (n = 330,000). AID 463082;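 active = inhibition above the mean inhibition across the screen plus 3 SD, cut at about 25% in these data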;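 also: inhibitors block binding of the rhodamine activity-based probe so polarization drops; 0% = enzyme with DMSO and 100% = wells lacking pPAFAH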
PAFAH1B3 inh = PAFAH1B3 (human) inhibition | inhibition, % at 3.39 µM | Q15102 | recombinant PAFAH1B3, FP-rhodamine probe, fluorescence polarization | AID 492972 | actives 0.28% (n = 340,000);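 active = inhibition above the screen-wide average of all tested compounds plus 3 SD, cut at about 25% in these data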;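 also: 0% = enzyme with DMSO only and 100% = wells lacking PAFAH1B3 protein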
* = called active by the depositor; nt = no result given.

SMILES | PAFAH2 FP inh | PP1 counter | PP5 inh | PAFAH1B2 inh | pPAFAH FP inh | PAFAH1B3 inh
C=CCn1ccc(=O)nc1SC | 3 | nt | nt | 2 | nt | 6
COc1cc(OC)c(C(=O)N/N=C/c2ccoc2)cc1OC | -3 | -3 | -5 | -5 | -2 | 6
CCOc1cc(CNC(C)(C)CO)cc(Br)c1OCc1ccc(Cl)cc1Cl | 7 | 5 | 1 | 3 | 34* | 1
O=S(=O)(NC1CCCC1)c1cc(F)ccc1F | 5 | -1 | -2 | 0 | 5 | 8
Cc1nn(-c2ccccc2)c(Cl)c1/C=C1\SC(=S)N(CCCCCC(=O)O)C1=O | 7 | 16* | 1 | 3 | 28* | 12
COc1ccc([C@@H]2CC=C(C(=O)O)[C@H](c3ccc(F)cc3)N2S(=O)(=O)c2ccc(Cl)cc2)cc1 | 4 | 5 | 2 | 29* | 2 | 4
COc1ccc(C(=O)NCCCN2CCN(CCCNC(=O)c3ccc(OC)c(OC)c3)CC2)cc1OC | 2 | nt | nt | -1 | nt | -5
O=C(NC(NC(=S)Nc1ccc(Cl)cc1Cl)C(Cl)(Cl)Cl)c1cccc([N+](=O)[O-])c1 (configuration not stated) | -43 | 15* | 3 | -13 | -49 | -18
C=CS(=O)(=O)c1c2cc(OC)ccc2nc2ccc(OC)cc12 | 11 | nt | nt | 2 | nt | 8
O=c1[nH]c(C2CCN(S(=O)(=O)/C=C/c3ccccc3)CC2)nc2c1nnn2Cc1ccc(F)cc1 | -5 | 17* | 3 | 4 | 12 | -2
O=c1[nH]c(NCCO)nc2c1C1(CCCC1)Cc1ccccc1-2 | -9 | 2 | 1 | 34* | 1 | 10
COC(=O)c1nnn(-c2nc(N3CCOCC3)nc(N3CCOCC3)n2)c1C | 1 | -3 | 1 | -2 | 9 | 2
O=C(Nc1ccc(N2CCCC2)c(Cl)c1)c1cccc(-c2cc3ccccc3oc2=O)c1 | -16 | 16* | 1 | 6 | 1 | 8
O=C(NNC(=O)c1cc2ccccc2cc1O)Nc1ccc(F)cc1F | -8 | 1 | 0 | 6 | 26* | 29*
O=C(COc1ccccc1Cc1ccccc1)Nc1cccc(S(=O)(=O)N2CCOCC2)c1 | -9 | -1 | 2 | -2 | 5 | -7
O=C(N/N=C/c1ccc(N2CCOCC2)cc1)c1ccc(NS(=O)(=O)c2cccs2)cc1 | 0 | 2 | 1 | 0 | 7 | 2
Cc1onc(-c2ccccc2Cl)c1C(=O)Oc1cc(N)n(S(=O)(=O)c2ccc(F)cc2)n1 | 4 | 5 | 2 | 36* | 6 | 11
O=C(Nc1ccc(OC(F)F)cc1)c1cc(S(=O)(=O)N2CCCCC2)ccc1N1CCOCC1 | 6 | -1 | 3 | -2 | -2 | 5
N#Cc1c(NC(=O)CSc2ncccn2)oc(-c2ccccc2)c1-c1ccccc1 | 1 | 6 | 2 | 12 | 32* | 6
NC(=O)c1sc2nc3c(c(-c4ccco4)c2c1N)CCCC3 | -3 | 2 | 2 | 6 | 18 | 3
O=C(CSc1nnc(Cc2cccs2)n1-c1ccc(Cl)cc1)NCc1ccc2c(c1)OCO2 | 3 | -1 | -3 | -2 | 25* | 0
Cc1ccc(NC(=S)NNc2ccc([N+](=O)[O-])cc2S(=O)(=O)Nc2ccccc2C(=O)O)cc1C | 38* | 17* | 10 | 25* | 29* | 18
COc1ccc(CC(=O)OC(C)CN2CCCC2)cc1 (configuration not stated) | -2 | -1 | 2 | -2 | -2 | -4
Cc1ccc(S(=O)(=O)NCC2CCC(C(=O)NCCCOC(C)C)CC2)cc1 (configuration not stated) | nt | -2 | 1 | nt | 2 | nt
O=C(NNc1cc(Br)c(O)c(Br)c1)c1ccccc1 | 52* | -2 | 1 | 9 | 12 | -1
SMILES | PAFAH2 FP inh | PP1 counter | PP5 inh | PAFAH1B2 inh | pPAFAH FP inh | PAFAH1B3 inh
O=C(COC(=O)c1ccc([N+](=O)[O-])s1)Nc1ccc(F)cc1 | 52* | 0 | -1 | 10 | 12 | 34*
COc1ccc(Cl)cc1N1C(=O)CC(N2CCN(S(=O)(=O)c3ccccc3F)CC2)C1=O (configuration not stated) | 7 | nt | nt | 0 | 0 | 16
Cc1ccccc1S(=O)(=O)Cc1ccc(C(=O)NCCCN2CCN(C)CC2)o1 | -4 | 1 | 2 | -1 | 3 | 7
O=C(Cc1n[nH]c(=O)c2ccccc12)OCC(=O)c1ccc(OC(F)F)cc1OC(F)F | 5 | -2 | -1 | 3 | -1 | 0
O=C(COC(=O)c1cccc(S(=O)(=O)N2CCN(c3ccccc3)CC2)c1)NCc1ccco1 | 15 | 3 | 2 | 5 | 26* | 9
CN(C)S(=O)(=O)c1ccc(C(=O)NNc2nc(-c3ccccc3)c3cc(Br)ccc3n2)cc1 | -2 | 4 | 2 | 3 | 30* | 4
Cc1ccc(NC(=O)COc2ccc(N(C)C(=O)C(C)(C)C)cc2)cc1S(=O)(=O)N1CCCCC1 | 1 | nt | nt | 0 | 0 | 8
CC(=O)N1CCN(c2ccc(NCc3ccc(C)s3)cc2)CC1 | 1 | -2 | 3 | 1 | 21 | -2
O=C(N=Nc1c(O)[nH]c2ccc(F)cc12)c1ccc(NS(=O)(=O)c2cccs2)cc1 | -8 | -1 | 1 | -1 | 6 | 7
CCCSc1nc2cc(OC)c(OC)cc2c(=N)n1CCCN1CCOCC1 | 0 | 0 | -2 | 2 | 2 | 2
NC(=O)c1sc2nc3c(c(-c4ccc(Cl)cc4)c2c1N)CCCC3 | 7 | 5 | 5 | 4 | 30* | 7
Cc1c(Cc2ccccc2)c(=O)oc2c(C)c(OCC(=O)N[C@@H](Cc3ccccc3)C(=O)O)ccc12 | 15 | 5 | 1 | 9 | 33* | 1
CCOc1ccc(NC(=O)CN(C)C(=O)C2CCN(C(=O)Nc3ccccc3)CC2)cc1OCC | -8 | nt | nt | 2 | nt | 11
CC(=O)Nc1ccc(NC(=O)c2ccc(COc3ccc4c(C)cc(=O)oc4c3)cc2)cc1 | nt | 0 | -6 | nt | -12 | nt
Cc1ccc(NC(=O)COc2coc(CN3CCc4ccccc4C3)cc2=O)c(C)c1 | 4 | -4 | -1 | 9 | 25* | 8
CC(Sc1cnc2ccccc2n1)C(=O)O (configuration not stated) | 1 | 18* | -2 | 1 | -1 | 5
Cc1cc(C(=O)O)ccc1-c1ccc(/C=C2\SC(=O)N(CC(=O)Nc3ccc4c(c3)OCO4)C2=O)o1 | -2 | nt | nt | -5 | nt | 5
O=C1CCC/C=C\C[C@@H](CC(=O)N(CCO)Cc2ccccc2)C(=O)N[C@H](Cc2c[nH]c3ccccc23)CO1 | 10 | nt | nt | 5 | -4 | 5
CC(=O)c1ccc(CC2SC(N)=NC2=O)cc1 (configuration not stated) | -4 | 16* | -3 | 7 | 1 | 9
O=S(=O)(c1ccccc1Br)N(CC(O)COCc1ccccc1)C1CC1 (configuration not stated) | 3 | nt | nt | 8 | 5 | 9
Cc1ccc(SCC(=O)OCC(=O)NCCc2ccccc2)cc1 | 4 | -2 | 0 | 50* | 28* | 9
CCN1CCN(c2cc(C)c3cc(NC(=O)c4cc(OC)cc(OC)c4)ccc3n2)CC1 | -3 | -1 | 2 | 3 | 29* | -1
